# Values joined by “and” are separate entries in the source; they are usually repeats but may differ in a detail not shown here. Equal values may be shown once. In all, about 5,500 compounds went through this assay and about 2,000 (36%) were called active. Another 18% or so got no clear call; they are omitted. The list shows a part of the results. A number with no mark means an inactive call. No stated cut-off is given here; in the data, active means normalized growth mostly below about 0.91 (no sharp cut-off); inconclusive means no clear call, values can overlap the other calls; inactive means mostly above about 0.92.
# Assay: chemical genetic growth profiling, strain panel (AID 1159580);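 further: tested at 20 µM; growth read once vehicle control cultures reached saturation at 30 °C; 1 = growth at the plate median or of vehicle wells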
# Settings: S. cerevisiae deletion strains, growth OD
compound,measurement,setting,value
O=C(O)c1cc(O)c2c(c1)[C@@H]([C@H]1c3cc(C(=O)O)cc(O)c3C(=O)c3c(O[C@H]4O[C@H](CO)[C@@H](O)[C@H](O)[C@H]4O)cccc31)c1cccc(O[C@H]3O[C@H](CO)[C@@H](O)[C@H](O)[C@H]3O)c1C2=O,normalized growth,"locus YAL013W, strain DEP1, stronger effect = lower value",1.02
same,normalized growth,"locus YAL021C, strain ccr4, stronger effect = lower value",0.983
same,normalized growth,"locus YAL026C, strain drs2, stronger effect = lower value",1.01
same,normalized growth,"locus YAL030W, strain snc1, stronger effect = lower value",1.02
same,normalized growth,"locus YBL061C, strain skt5, stronger effect = lower value",1.01
same,normalized growth,"locus YBR009C, strain hhf1, stronger effect = lower value",1.04
same,normalized growth,"locus YBR021W, strain FUR4, stronger effect = lower value",1.02
same,normalized growth,"locus YBR023C, strain chs3, stronger effect = lower value",1.02
same,normalized growth,"locus YBR171W, strain sec66, stronger effect = lower value",1.02
same,normalized growth,"locus YBR229C, strain ROT2, stronger effect = lower value",1.01
same,normalized growth,"locus YBR231C, strain swc5, stronger effect = lower value",1.02
same,normalized growth,"locus YBR279W, strain paf1, stronger effect = lower value",1.01
same,normalized growth,"locus YCL011C, strain gbp2, stronger effect = lower value",1.02
same,normalized growth,"locus YCL016C, strain dcc1, stronger effect = lower value",1.02
same,normalized growth,"locus YCL029C, strain bik1, stronger effect = lower value",1
same,normalized growth,"locus YCL061C, strain MRC1, stronger effect = lower value",0.987
same,normalized growth,"locus YCL069W, strain vba3, stronger effect = lower value",1.01
same,normalized growth,"locus YCR088W, strain abp1, stronger effect = lower value",1.02
same,normalized growth,"locus YDL005C, strain med2, stronger effect = lower value",1
same,normalized growth,"locus YDL035C, strain GPR1, stronger effect = lower value",1.02
same,normalized growth,"locus YDL040C, strain nat1, stronger effect = lower value",1.04
same,normalized growth,"locus YDL074C, strain BRE1, stronger effect = lower value",1.04
same,normalized growth,"locus YDL101C, strain DUN1, stronger effect = lower value",1.01
same,normalized growth,"locus YDL134C, strain PPH21, stronger effect = lower value",1.01
same,normalized growth,"locus YDL185W, strain tfp1, stronger effect = lower value",1.01
same,normalized growth,"locus YDL192W, strain arf1, stronger effect = lower value",0.995
same,normalized growth,"locus YDR001C, strain nth1, stronger effect = lower value",1.04
same,normalized growth,"locus YDR069C, strain doa4, stronger effect = lower value",1.01
same,normalized growth,"locus YDR101C, strain arx1, stronger effect = lower value",0.98
same,normalized growth,"locus YDR137W, strain rgp1, stronger effect = lower value",0.953
same,normalized growth,"locus YDR150W, strain NUM1, stronger effect = lower value",1.02
same,normalized growth,"locus YDR159W, strain sac3, stronger effect = lower value",1.02
same,normalized growth,"locus YDR162C, strain NBP2, stronger effect = lower value",1.02
same,normalized growth,"locus YDR195W, strain ref2",1.17 [resistant] (active)
same,normalized growth,"locus YDR297W, strain sur2, stronger effect = lower value",1.02
same,normalized growth,"locus YDR318W, strain mcm21, stronger effect = lower value",1.01
same,normalized growth,"locus YDR334W, strain swr1, stronger effect = lower value",1.05
same,normalized growth,"locus YDR335W, strain msn5, stronger effect = lower value",1.02
same,normalized growth,"locus YDR388W, stronger effect = lower value",1
same,normalized growth,"locus YDR392W, strain spt3, stronger effect = lower value",0.93
same,normalized growth,"locus YDR502C, strain sam2, stronger effect = lower value",0.995
same,normalized growth,"locus YEL003W, strain gim4, stronger effect = lower value",1.02
same,normalized growth,"locus YEL037C, strain rad23, stronger effect = lower value",1.09 [resistant] (active)
same,normalized growth,"locus YEL061C, strain CIN8 (second series), stronger effect = lower value",1.05
same,normalized growth,"locus YEL061C, strain CIN8, stronger effect = lower value",1.01
same,normalized growth,"locus YER015W, strain faa2, stronger effect = lower value",1.01
same,normalized growth,"locus YER016W, strain bim1, stronger effect = lower value",1.02
same,normalized growth,"locus YER110C, stronger effect = lower value",1
same,normalized growth,"locus YER155C, strain BEM2 (second series), stronger effect = lower value",1.01
same,normalized growth,"locus YER155C, strain BEM2, stronger effect = lower value",1.01
same,normalized growth,"locus YER167W, strain BCK2, stronger effect = lower value",1.01
same,normalized growth,"locus YFR010W, strain ubp6, stronger effect = lower value",1.02
same,normalized growth,"locus YGL078C, strain dbp3, stronger effect = lower value",0.993
same,normalized growth,"locus YGL086W, strain mad1, stronger effect = lower value",1
same,normalized growth,"locus YGL167C, strain pmr1, stronger effect = lower value",1.03
same,normalized growth,"locus YGL173C, strain kem1, stronger effect = lower value",1.02
same,normalized growth,"locus YGL227W, strain vid30, stronger effect = lower value",1.05
same,normalized growth,"locus YGL240W, strain doc1, stronger effect = lower value",0.989
same,normalized growth,"locus YGL248W, strain PDE1, stronger effect = lower value",1.02
same,normalized growth,"locus YGL253W, strain hxk2, stronger effect = lower value",1.02
same,normalized growth,"locus YGR135W, strain pre9, stronger effect = lower value",1.01
same,normalized growth,"locus YGR252W, strain gcn5, stronger effect = lower value",0.949
same,normalized growth,"locus YHR013C, strain ard1, stronger effect = lower value",1.06
same,normalized growth,"locus YHR027C, strain rpn1, stronger effect = lower value",1.05
same,normalized growth,"locus YHR030C, strain SLT2, stronger effect = lower value",1.01 and 0.986
same,normalized growth,"locus YHR079C, strain IRE1 (second series), stronger effect = lower value",1
same,normalized growth,"locus YHR079C, strain IRE1, stronger effect = lower value",0.981
same,normalized growth,"locus YHR094C, strain hxt1, stronger effect = lower value",0.999
same,normalized growth,"locus YHR129C, strain ARP1, stronger effect = lower value",1.01
same,normalized growth,"locus YHR142W, strain chs7, stronger effect = lower value",1.09
same,normalized growth,"locus YHR200W, strain rpn10, stronger effect = lower value",0.991
same,normalized growth,"locus YIL066C, strain RNR3, stronger effect = lower value",1.02
same,normalized growth,"locus YIL073C, strain SPO22, stronger effect = lower value",1.06
same,normalized growth,"locus YIL125W, strain kgd1, stronger effect = lower value",1
same,normalized growth,"locus YIR030C, strain dcg1, stronger effect = lower value",0.999
same,normalized growth,"locus YJL092W, strain hpr5, stronger effect = lower value",1.01
same,normalized growth,"locus YJL095W, strain BCK1 (second series), stronger effect = lower value",1.12 [resistant] (active)
same,normalized growth,"locus YJL095W, strain BCK1, stronger effect = lower value",1.03 and 0.978
same,normalized growth,"locus YJL129C, strain trk1, stronger effect = lower value",1.04
same,normalized growth,"locus YJL134W, strain LCB3, stronger effect = lower value",1.02
same,normalized growth,"locus YJL154C, strain vps35, stronger effect = lower value",1.02
same,normalized growth,"locus YJL164C, strain tpk1, stronger effect = lower value",1
same,normalized growth,"locus YJL166W, strain qcr8, stronger effect = lower value",0.958
same,normalized growth,"locus YJL168C, strain set2, stronger effect = lower value",1.02
same,normalized growth,"locus YJL187C, strain SWE1 (second series), stronger effect = lower value",1.02
same,normalized growth,"locus YJL187C, strain SWE1, stronger effect = lower value",1.01
same,normalized growth,"locus YJR043C, strain POL32, stronger effect = lower value",1
same,normalized growth,"locus YJR066W, strain TOR1, stronger effect = lower value",0.934
same,normalized growth,"locus YKL009W, strain mrt4, stronger effect = lower value",1.11
same,normalized growth,"locus YKL068W, stronger effect = lower value",1.01
same,normalized growth,"locus YKL085W, strain MDH1 (second series), stronger effect = lower value",1.03
same,normalized growth,"locus YKL085W, strain MDH1, stronger effect = lower value",1.03
same,normalized growth,"locus YKL160W, strain elf1, stronger effect = lower value",0.993
same,normalized growth,"locus YKR001C, strain vps1, stronger effect = lower value",1.02
same,normalized growth,"locus YKR026C, strain gcn3, stronger effect = lower value",1.02
same,normalized growth,"locus YLL001W, strain dnm1, stronger effect = lower value",1.02
same,normalized growth,"locus YLL026W, stronger effect = lower value",1.02
same,normalized growth,"locus YLL041C, strain sdh2, stronger effect = lower value",1.01
same,normalized growth,"locus YLR027C, strain aat2, stronger effect = lower value",1.02
same,normalized growth,"locus YLR039C, strain RIC1, stronger effect = lower value",1.03
same,normalized growth,"locus YLR058C, strain SHM2, stronger effect = lower value",1.01
same,normalized growth,"locus YLR102C, strain apc9, stronger effect = lower value",1
same,normalized growth,"locus YLR113W, strain HOG1, stronger effect = lower value",1.01
same,normalized growth,"locus YLR221C, strain rsa3, stronger effect = lower value",0.986
same,normalized growth,"locus YLR258W, strain gsy2, stronger effect = lower value",0.99
same,normalized growth,"locus YLR262C, strain YPT6 (second series), stronger effect = lower value",0.979
same,normalized growth,"locus YLR262C, strain YPT6, stronger effect = lower value",1.1
same,normalized growth,"locus YLR268W, strain sec22, stronger effect = lower value",0.998
same,normalized growth,"locus YLR320W, strain mms22, stronger effect = lower value",1.03
same,normalized growth,"locus YLR330W, strain CHS5, stronger effect = lower value",1.01
same,normalized growth,"locus YLR342W, strain FKS1 (second series), stronger effect = lower value",0.985
same,normalized growth,"locus YLR342W, strain FKS1, stronger effect = lower value",1.04
same,normalized growth,"locus YLR357W, strain rsc2, stronger effect = lower value",1.28 [resistant] (active)
same,normalized growth,"locus YLR370C, strain arc18, stronger effect = lower value",1
same,normalized growth,"locus YLR371W, strain rom2, stronger effect = lower value",0.999
same,normalized growth,"locus YLR384C, strain iki3, stronger effect = lower value",1.02
same,normalized growth,"locus YLR418C, strain cdc73, stronger effect = lower value",0.993
same,normalized growth,"locus YML016C, strain PPZ1, stronger effect = lower value",1.01
same,normalized growth,"locus YML032C, strain rad52, stronger effect = lower value",0.998
same,normalized growth,"locus YML120C, strain ndi1, stronger effect = lower value",1.01
same,normalized growth,"locus YML124C, strain tub3, stronger effect = lower value",0.997
same,normalized growth,"locus YMR058W, strain fet3, stronger effect = lower value",1.03
same,normalized growth,"locus YMR078C, strain ctf18, stronger effect = lower value",1
same,normalized growth,"locus YMR125W, strain sto1, stronger effect = lower value",1.02
same,normalized growth,"locus YMR129W, stronger effect = lower value",1.04
same,normalized growth,"locus YMR205C, strain PFK2, stronger effect = lower value",0.958
same,normalized growth,"locus YMR223W, strain ubp8, stronger effect = lower value",0.997
same,normalized growth,"locus YMR231W, strain pep5, stronger effect = lower value",1.01
same,normalized growth,"locus YMR307W, strain GAS1, stronger effect = lower value",1
same,normalized growth,"locus YNL067W, strain RPL9B, stronger effect = lower value",1.01
same,normalized growth,"locus YNL071W, strain lat1, stronger effect = lower value",1.03
same,normalized growth,"locus YNL128W, strain TEP1, stronger effect = lower value",1.05
same,normalized growth,"locus YNL153C, strain GIM3, stronger effect = lower value",1
same,normalized growth,"locus YNL183C, strain NPR1, stronger effect = lower value",0.937
same,normalized growth,"locus YNL209W, strain ssb2, stronger effect = lower value",1.01
same,normalized growth,"locus YNL233W, strain BNI4, stronger effect = lower value",1.01
same,normalized growth,"locus YNL248C, strain rpa49, stronger effect = lower value",1
same,normalized growth,"locus YNL250W, strain rad50, stronger effect = lower value",1.02
same,normalized growth,"locus YNL271C, strain bni1, stronger effect = lower value",1
same,normalized growth,"locus YNL298W, strain CLA4, stronger effect = lower value",0.993
same,normalized growth,"locus YNL307C, strain MCK1, stronger effect = lower value",1.01
same,normalized growth,"locus YNL322C, strain KRE1 (second series), stronger effect = lower value",1.02
same,normalized growth,"locus YNR049C, strain mso1, stronger effect = lower value",1.05
same,normalized growth,"locus YNR052C, strain pop2, stronger effect = lower value",0.978
same,normalized growth,"locus YOL006C, strain TOP1, stronger effect = lower value",1.04
same,normalized growth,"locus YOL012C, strain htz1",0.926
same,normalized growth,"locus YOL147C, strain pex11, stronger effect = lower value",1
same,normalized growth,"locus YOR001W, strain rrp6, stronger effect = lower value",1.04
same,normalized growth,"locus YOR061W, strain CKA2, stronger effect = lower value",1.02
same,normalized growth,"locus YOR069W, strain VPS5, stronger effect = lower value",1.02
same,normalized growth,"locus YOR070C, strain gyp1, stronger effect = lower value",1.08 [resistant] (active)
same,normalized growth,"locus YOR080W, strain dia2, stronger effect = lower value",1.13 [resistant] (active)
same,normalized growth,"locus YOR083W, strain WHI5, stronger effect = lower value",0.957
same,normalized growth,"locus YOR106W, strain vam3, stronger effect = lower value",0.979
same,normalized growth,"locus YOR136W, strain idh2, stronger effect = lower value",1.01
same,normalized growth,"locus YOR144C, strain elg1, stronger effect = lower value",1.01
same,normalized growth,"locus YOR184W, strain ser1, stronger effect = lower value",1.02
same,normalized growth,"locus YOR231W, strain MKK1, stronger effect = lower value",0.988
same,normalized growth,"locus YOR265W, strain rbl2, stronger effect = lower value",1.01
same,normalized growth,"locus YOR270C, strain vph1, stronger effect = lower value",1.05
same,normalized growth,"locus YOR290C, strain snf2, stronger effect = lower value",0.997
same,normalized growth,"locus YOR316C, strain cot1, stronger effect = lower value",1
same,normalized growth,"locus YPL051W, strain arl3, stronger effect = lower value",0.995
same,normalized growth,"locus YPL055C, strain LGE1, stronger effect = lower value",1.01
same,normalized growth,"locus YPL078C, strain atp4, stronger effect = lower value",0.979
same,normalized growth,"locus YPL106C, strain sse1, stronger effect = lower value",0.977
same,normalized growth,"locus YPL240C, strain hsp82, stronger effect = lower value",0.993
same,normalized growth,"locus YPL241C, strain CIN2, stronger effect = lower value",1.02
same,normalized growth,"locus YPL256C, strain CLN2, stronger effect = lower value",1.03
same,normalized growth,"locus YPR119W, strain clb2, stronger effect = lower value",1
same,normalized growth,"locus YPR141C, strain kar3, stronger effect = lower value",1
same,normalized growth,"locus YPR163C, strain tif3, stronger effect = lower value",1.01
same,normalized growth,"locus YPR167C, strain met16, stronger effect = lower value",0.99
same,normalized growth,"strain wtn01, stronger effect = lower value",1.01
